Assay outcomes from PubChem.
Most compounds without a hit are left out; they make up all but 2.6% or so of the library.
LMP1 NFkB inh = reduces LMP1-driven NF-kappaB luciferase signal. actives 0.69% (n = 350,000). LMP1-induced NF-kappaB luciferase reporter cells, luminescence. inhibition, % at 12.5 µM; in the data active means inhibition above about 41%; inconclusive means no clear call, values can overlap the other calls
LGR2 antag = inhibitors of bursicon-induced Drosophila LGR2 receptor cAMP signaling. HEK293 LGR2, CRE-luciferase, bursicon-stimulated, 4 h. actives 0.35% (n = 380,000). inhibition, % at 9.99 µM. AID 720647;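 active means drop in luminescence signal, shown as inhibition above about 50% in the replicate tests, limit read from the data, passing the limit was not always enough; inconclusive means probably only some replicates passing the limit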;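 further: agonist challenge used bursicon conditioned medium at about half maximal strength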
EWS-Fli inh = inhibitors of EWS/Fli oncoprotein transcriptional activity; inhibition, % at 12.6 µM; actives 0.67% (n = 350,000); A673 NR0B1-luciferase reporter, viability-normalised;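 active means mean inhibition of at least 50% after viability correction, with every replicate also passing that limit; inconclusive means mean reaches 50% but only one of two replicates passes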;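 further: firefly luciferase signal divided by Alamar Blue viability fluorescence both relative to DMSO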
TROY NFkB inh = TROY signaling inhibition. AID 1347056. inhibition, % at 10 µM. Q293 LMP1-TROYcd NF-kB luciferase reporter, 4 h. actives 0.98% (n = 360,000);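 active means compounds whose plate-normalised and pattern-corrected inhibition of the luciferase reporter signal at the single screening dose is 50% or more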
TWEAK-Fn14 inh = inhibitors of TWEAK-Fn14 interaction signaling; AID 1159606; TWEAK-stimulated Fn14 reporter cells, luciferase luminescence, 8 h; inhibition, % at 10 µM; actives 2% (n = 360,000); in the data active means inhibition above about 50%
Hits are given with their value; n = inactive; u = inconclusive; x = no result shown.

SMILES	LMP1 NFkB inh	LGR2 antag	EWS-Fli inh	TROY NFkB inh	TWEAK-Fn14 inh
O=C(Nc1nc(-c2ccccc2)cs1)c1ccc(N2CCOCC2)c([N+](=O)[O-])c1	n	x	x	83.4	105.8
C[C@H]1CN([C@@H](C)CO)C(=O)c2cc(-c3ccccc3F)cnc2O[C@H]1CN(C)Cc1ccccc1	x	n	n	x	x
COc1cccc2sc3cc(C#CC4(O)CCCCC4)ccc3c(=O)c12	n	98.1	n	n	n
COc1cc(NC(=O)c2cccs2)c(C(=O)OCC(=O)NC(=O)NC(C)(C)C)cc1OC	n	x	x	n	n
CC(C)C#Cc1ccc2c(c1)O[C@@H](CN(C)C(=O)C1CCC1)[C@H](C)CN([C@@H](C)CO)S2(=O)=O	x	n	n	x	x
Oc1c(Br)cc(Br)cc1/C=N/Nc1ccc(Cl)nn1	45	n	n	n	n
C=CCOc1ccccc1CN(C(=O)CCl)c1ccc2c(c1)OCO2	n	n	58.9	n	n
Cc1noc(C)c1NC(=O)Nc1ccc2c(c1)C(=O)N([C@H](C)CO)C[C@@H](C)[C@H](CN(C)C(=O)Nc1ccc(F)cc1)O2	x	n	n	x	x
Cc1nccc(-c2sc(-c3cccs3)nc2C)n1	n	n	n	59	n
COCC(=O)N(C)C[C@@H]1Oc2ncc(Br)cc2C(=O)N([C@@H](C)CO)C[C@@H]1C	x	n	n	x	x
COCCn1c(C)cc(C2=NNC(=Nc3ccccc3)SC2)c1C	n	x	x	82.0	76.4
CCCNC(=O)C[C@H]1CC[C@@H]2[C@@H](COc3ccc(NC(=O)C4CCCC4)cc3C(=O)N2C)O1	x	n	n	x	x
COc1ccc(-c2nc(-c3ccncc3)no2)cc1	n	n	n	n	n
COc1ccc(C(=O)NCCCCc2ccccc2)cc1	x	n	n	n	n
O=C(C[C@H]1C=C[C@@H](NC(=O)NC2CCCC2)[C@H](CO)O1)NCc1ccc(F)cc1	x	n	n	x	x
COc1ccccc1NS(=O)(=O)c1cc(NC(=O)c2ccc3ccccc3n2)ccc1Cl	n	n	x	n	n
CS(=O)(=O)N1CCN(c2ccc(NC(=O)c3ccc([N+](=O)[O-])o3)cc2)CC1	n	n	n	n	n
CCSc1nnnn1-c1ccccc1	n	n	x	n	n
CC(C)Cc1nc2oc3c(Cl)ncnc3c2c2c1CCC2	n	n	58	n	90
CCc1cc2c(Sc3nc4ccccc4s3)ncnc2s1	43	n	x	n	94
COc1ccc2[nH]c3c(c2c1)CCNC3=O	n	n	n	n	61
COC(=O)C1=C(C)N(Cc2ccccc2C(F)(F)F)C(=NCc2ccc(C(F)(F)F)cc2)NC1c1ccc(C(F)(F)F)cc1 (stereo not drawn)	x	n	n	x	x
CCCc1nc(SCC(=O)NCc2ccco2)c2c(=O)n(C)c(=O)n(C)c2n1	66	n	n	n	n
Cc1ccc(S(=O)(=O)c2cc3cc(Br)ccc3oc2=O)cc1	n	n	x	n	80
O=C1CCCC2=C1C1(CCCCC1)N=C(Nc1nc3ccccc3o1)N2	n	x	x	n	75
SMILES	LMP1 NFkB inh	LGR2 antag	EWS-Fli inh	TROY NFkB inh	TWEAK-Fn14 inh
CCOC(=O)C1=NNC(C(=O)c2ccc(Cl)cc2)C1c1ccc(OC)cc1 (stereo not drawn)	n	n	n	n	n
CCCC(=O)Nc1ccc(C(=O)O)cc1NC(=O)CCC	n	x	x	n	103
O=C(c1ccc(S(=O)(=O)Cc2ccccc2Cl)c([N+](=O)[O-])c1)N1CCN(c2ccccn2)CC1	n	n	n	n	69
C[C@H]1CN([C@@H](C)CO)C(=O)Cc2cc(NC(=O)C3CC3)ccc2O[C@H]1CN(C)C(=O)Nc1ccc(F)cc1	x	n	n	x	x
C[C@H]1CN([C@@H](C)CO)C(=O)Cc2cc(NC(=O)C3CC3)ccc2O[C@@H]1CN(C)S(=O)(=O)c1ccc(F)cc1	x	n	n	x	x
O=C(C[C@@H]1C=C[C@@H](NC(=O)CCN2CCCCC2)[C@H](CO)O1)Nc1ccc(-c2ccccc2)cc1	x	n	n	x	x
O=[N+]([O-])c1cc(S(=O)(=O)C(F)(F)F)ccc1Sc1nc2ccccc2s1	n	x	x	n	n
O=C(O)c1ccccc1C(=O)Nc1ccc(Oc2ccccc2)cc1	x	n	n	n	58
O=C1CCCC2=C1C1(CCCC1)N=C(Nc1nc3ccccc3o1)N2	x	n	n	n	n
COCC#Cc1ccc2c(c1)O[C@H](CN(C)S(=O)(=O)c1cccc(F)c1)[C@@H](C)CN([C@@H](C)CO)S2(=O)=O	x	n	n	x	x
N#CCCN(C(=O)Nc1ccc(Cl)cc1)c1ccccc1	n	n	x	n	86
C[C@H]1CCCCO[C@H](CN(C)CC2CCCCC2)[C@@H](C)CN([C@@H](C)CO)C(=O)c2cc(NC(=O)Nc3cccc4ccccc34)ccc2O1	x	n	89.2	x	x
C[C@]12c3[nH]c4ccc(Cl)cc4c3CCN1C(=O)[C@@H](CC(=O)NCCCn1ccnc1)C[C@@H]2C(=O)N1CCCCC1	n	n	n	n	n
N#C/C(=N\Nc1ccc(Cl)cc1)C(N)=S	n	n	n	64.1	59.7
[O-][n+]1c(/C=C/c2ccccc2)ccc2ccccc21	n	n	n	n	66.3
CCOC(=O)c1cccc(NC(=O)/C=C/c2ccc([N+](=O)[O-])cc2)c1	n	n	60	57	79
O=C(COc1ccc(Cl)cc1)Nc1ncc([N+](=O)[O-])s1	n	n	n	n	79
CN(C)c1cccc2c(S(=O)(=O)NCC3CCN(C(=O)C(=O)c4cccs4)CC3)cccc12	x	n	n	x	x
Nc1c2c(nc3ccccc13)CCCC2	n	n	n	n	n
